Values joined by “and” are separate entries in the source; they are usually repeats but may differ in a detail not shown here. Equal values may be shown once. Read-outs that look alike come from different tables or passages of the source.
Experiments:
Details in all cases: concentration: 1 μM, replicates: in singlicate, n = 1
YANK3 = test system: T1, YANK3
T1 construct: gene STK32C

YES = test system: T2, YES
T2 construct: gene YES1

YSK1 = test system: T3, YSK1
T3 construct: gene STK25

YSK4 = test system: T4, YSK4
T4 construct: gene MAP3K19

ZAK = test system: ZAK
ZAP70 = test system: ZAP70
p38-alpha = test system: T5, p38-alpha
T5 construct: gene MAPK14

p38-beta = test system: T6, p38-beta
T6 construct: gene MAPK11

p38-delta = test system: p38-delta
p38-gamma = test system: T7, p38-gamma
T7 construct: gene MAPK12
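Note: KINOMEscan kinase panel screen.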

| Compound | %Inh (YANK3) [%] | %Inh (YES) [%] | %Inh (YSK1) [%] | %Inh (YSK4) [%] | %Inh (ZAK) [%] | %Inh (ZAP70) [%] | %Inh (p38-alpha) [%] | %Inh (p38-beta) [%] | %Inh (p38-delta) [%] | %Inh (p38-gamma) [%] | %Inh (YANK3; 1 µM) | %Inh (YES; 1 µM) | %Inh (YSK1; 1 µM) | %Inh (YSK4; 1 µM) | %Inh (ZAK; 1 µM) | %Inh (p38-alpha; 1 µM) | %Inh (p38-delta; 1 µM) | %Inh (p38-gamma; 1 µM) | %Inh (ZAP70; 1 µM) | %Inh (p38-beta; 1 µM) |
| --- | --- | --- | --- | --- | --- | --- | --- | --- | --- | --- | --- | --- | --- | --- | --- | --- | --- | --- | --- | --- |
| O=c1cc(N2CCOCC2)nc2n(Cc3cccc4ccccc34)ccn12 [GSK2333389] | 38 | 2 | 0 | 15 | 3 | 0 | 0 | 0 | 16 | 0 | – | – | – | – | – | – | – | – | – | – |
| Nc1nc(-c2ccc3c(N)n[nH]c3c2)cc(N2CCCC2)n1 [GSK2227430] | 0 | 0 | 9 | 36 | 0 | 0 | 0 | 0 | 25 | 0 | – | – | – | – | – | – | – | – | – | – |
| COc1ccc(COc2cc(-n3cnc4ccccc43)sc2C(N)=O)cc1 [GSK1024304] | 0 | 0 | 0 | 15 | 14 | 0 | 35 | 0 | 36 | 0 | – | – | – | – | – | – | – | – | – | – |
| c1ccc(-c2n[nH]cc2-c2ccnc3ccccc23)nc1 [GW271431] | 18 | 21 | 1 | 28 | 28 | 0 | 29 | 0 | 52 | 0 | – | – | – | – | – | – | – | – | – | – |
| NCCNS(=O)(=O)c1ccc(-c2ccnc3[nH]ccc23)cc1 [GSK977617] | – | – | – | – | – | 0 | – | 0 | – | – | 8% and 0% | 11% and 0% | 32% and 25% | 98.1% and 97.3% | 18% and 0% | 0% and 8% | 65% and 49% | 29% and 55% | – | – |
| COc1ccc(Nc2nccc(N3CCC(NC(=O)Nc4cc(C)ccc4C)C3)n2)cc1 (stereo not drawn) [GSK1379741] | 8 | 13 | 0 | 19 | 5 | 0 | 0 | 0 | 47 | 0 | – | – | – | – | – | – | – | – | – | – |
| O=c1cc(N2CCOCC2)nc2n(Cc3cccc(F)c3)ccn12 [GSK2297430] | 22 | 16 | 0 | 33 | 0 | 0 | 43 | 0 | 22 | 0 | – | – | – | – | – | – | – | – | – | – |
| COc1ccc(CNC(=O)NC2CCN(c3ccnc(Nc4ccc(OC)cc4)n3)C2)cc1 (stereo not drawn) [GSK1379727] | 8 | 3 | 0 | 36 | 0 | 0 | 11 | 0 | 8 | 45 | – | – | – | – | – | – | – | – | – | – |
| COc1cc2c(cc1OCCN1CCN(C)CC1)ncc1c3ccc(C#N)cc3[nH]c21 | 35 | 3 | 0 | 89 | 0 | 0 | 0 | 1 | 7 | 35 | – | – | – | – | – | – | – | – | – | – |
| COc1cc2ncn(-c3cc(OCc4sccc4Cl)c(C(N)=O)s3)c2cc1OC [GSK448459] | 0 | 6 | 0 | 89 | 0 | 0 | 0 | 0 | 23 | 0 | – | – | – | – | – | – | – | – | – | – |
| Cl.Nc1ncnc2occ(-c3ccc(NC(=O)Nc4cc(C(F)(F)F)ccc4F)cc3)c12 [SB-707548] | 7 | 60 | 50 | 99.9 | 42 | 19 | 86 | 63 | 93.4 | 96.8 | – | – | – | – | – | – | – | – | – | – |
| CN1c2ccc(CNc3ccc(F)cc3)cc2-c2c(cnn2C)S1(=O)=O | 0 | 0 | 0 | 0 | 0 | 0 | 0 | 0 | 0 | 14 | – | – | – | – | – | – | – | – | – | – |
| Cc1c2ccc(N(C)c3ccnc(Nc4cccc(S(N)(=O)=O)c4)n3)cc2nn1Cc1ccccc1.Cl.Cl [GW787226] | 0 | 50 | 24 | 25 | 17 | 0 | 0 | 2 | 0 | 35 | – | – | – | – | – | – | – | – | – | – |
| CN1c2ccc(NCc3ccc(F)cc3)cc2-c2c(cnn2C)S1(=O)=O | 0 | 0 | 0 | 8 | 0 | 0 | 0 | 0 | 13 | 0 | – | – | – | – | – | – | – | – | – | – |
| O=C(c1ccc(-c2cc(-c3c[nH]nc3-c3ccccn3)ccn2)cc1)N1CCOCC1 [GW812171] | 0 | 0 | 0 | 0 | 29 | 0 | 20 | 8 | 0 | 0 | – | – | – | – | – | – | – | – | – | – |
| CN(C(=O)c1ccc(-c2cc(-c3c[nH]nc3-c3ccccn3)ccn2)cc1)C1CCOCC1 [GW810083] | 0 | 0 | 0 | 0 | 18 | 13 | 10 | 3 | 5 | 0 | – | – | – | – | – | – | – | – | – | – |
| c1ccc(-c2cc(-c3c[nH]nc3-c3ccccn3)ccn2)cc1 [GW576604] | 0 | 0 | 0 | 13 | 16 | 0 | 47 | 0 | 40 | 0 | – | – | – | – | – | – | – | – | – | – |

| Compound | %Inh (YANK3) [%] | %Inh (YES) [%] | %Inh (YSK1) [%] | %Inh (YSK4) [%] | %Inh (ZAK) [%] | %Inh (ZAP70) [%] | %Inh (p38-alpha) [%] | %Inh (p38-beta) [%] | %Inh (p38-delta) [%] | %Inh (p38-gamma) [%] | %Inh (YANK3; 1 µM) | %Inh (YES; 1 µM) | %Inh (YSK1; 1 µM) | %Inh (YSK4; 1 µM) | %Inh (ZAK; 1 µM) | %Inh (p38-alpha; 1 µM) | %Inh (p38-delta; 1 µM) | %Inh (p38-gamma; 1 µM) | %Inh (ZAP70; 1 µM) | %Inh (p38-beta; 1 µM) |
| --- | --- | --- | --- | --- | --- | --- | --- | --- | --- | --- | --- | --- | --- | --- | --- | --- | --- | --- | --- | --- |
| CC(C)Oc1ccc2c(-c3ccnc(Nc4ccc(N5CCN(C)CC5)cc4)n3)cnn2n1 [GW696155] | 0 | 54 | 71 | 99.8 | 0 | 65 | 17 | 0 | 72 | 62 | – | – | – | – | – | – | – | – | – | – |
| Cc1ccc(C(=O)NCC(N)=O)cc1-n1c(C)cc(OCc2ccc(F)cc2F)c(Br)c1=O | 6 | 16 | 0 | 0 | 24 | 0 | 100 | 100 | 18 | 8 | – | – | – | – | – | – | – | – | – | – |
| COC(=O)Nc1nc2cc(Oc3ccc(NC(=O)Nc4cc(F)ccc4F)cc3)ccc2[nH]1.Cl [GW701424] | 0 | 11 | 13 | 53 | 98.8 | 71 | 37 | 0 | 29 | 13 | – | – | – | – | – | – | – | – | – | – |
| O=C(NCCNc1ccnc(Nc2ccc(F)cc2)n1)Nc1ccccc1F [GSK1379880] | 0 | 9 | 0 | 26 | 0 | 0 | 0 | 0 | 52 | 0 | – | – | – | – | – | – | – | – | – | – |
| COc1ccc(S(=O)(=O)NC2CCN(c3cc(C)nc(Nc4cccc(C#N)c4)n3)CC2)cc1.O=C(O)C(F)(F)F [GSK1653539] | 0 | 4 | 20 | 0 | 0 | 0 | 9 | 0 | 28 | 0 | – | – | – | – | – | – | – | – | – | – |
| N#Cc1c(N2CCOCC2)sc(-c2ccn[nH]2)c1-c1ccc(Cl)cc1 | 16 | 7 | 0 | 28 | 0 | 0 | 7 | 14 | 0 | 6 | – | – | – | – | – | – | – | – | – | – |
| NS(=O)(=O)CCc1cccc(Nc2nccc(-c3c(-c4cccc(NC(=O)c5c(F)cccc5F)c4)nn4ccccc34)n2)c1 [GSK336735] | 37 | 99.8 | 24 | 20 | 98.4 | 0 | 97.8 | 98.7 | 54 | 0 | – | – | – | – | – | – | – | – | – | – |
| CC(C)(CN)c1nc(-c2ccc(Cl)c(O)c2)c(-c2ccncc2)[nH]1.O=C(O)C(F)(F)F [SB-477794] | – | – | – | – | – | – | – | – | – | – | 86% and 83% | 88% and 86% | 6% and 96.1% | 87% and 65% | 100% and 59% | 99.8% and 99.3% | 29% and 0% | 19% and 63% | 58% and 0% | 53% and 58% |
| Cc1cccc(Cn2ccn3c(=O)cc(N4CCOCC4)nc23)c1 [GSK2297542] | 16 | 19 | 17 | 12 | 17 | 0 | 27 | 0 | 36 | 51 | – | – | – | – | – | – | – | – | – | – |
| NCC(NC(=O)c1cc(-c2cn[nH]c2)c(-c2ccnc3[nH]ccc23)s1)c1ccccc1.O=C(O)C(F)(F)F.O=C(O)C(F)(F)F (stereo not drawn) [GSK1325775] | 8 | 0 | 24 | 99.8 | 4 | 0 | 10 | 0 | 10 | 27 | – | – | – | – | – | – | – | – | – | – |
| [2H]C([2H])(c1cccc(C(F)(F)F)c1C)n1ccn2c(=O)nc(N3CCOCC3)cc12 [GSK2336394] | 0 | 7 | 0 | 26 | 4 | 24 | 0 | 0 | 46 | 0 | – | – | – | – | – | – | – | – | – | – |
| Cc1cn2c(=O)cc(N3CCOCC3)nc2n1Cc1cccc(Cl)c1Cl [GSK2334006] | 34 | 21 | 0 | 75 | 6 | 6 | 46 | 16 | 22 | 0 | – | – | – | – | – | – | – | – | – | – |
| CCn1cnc2c(N)ncnc21 [GW345098] | 0 | 21 | 0 | 5 | 12 | 3 | 5 | 4 | 0 | 49 | – | – | – | – | – | – | – | – | – | – |
| O=C(NCCNc1ccnc(Nc2ccc(F)cc2)n1)c1cc2ccccc2s1 [GSK1379874] | 8 | 3 | 0 | 35 | 100 | 6 | 20 | 0 | 40 | 0 | – | – | – | – | – | – | – | – | – | – |
| Cl.Oc1cccc(Nc2ccnc3cc(-c4ccncc4)ccc23)c1 [GW494601] | 0 | 94.6 | 7 | 91.7 | 84 | 2 | 50 | 0 | 25 | 0 | – | – | – | – | – | – | – | – | – | – |
| CN(C1=C(c2ccccc2)C(=O)NC1=O)c1ccccc1 [SB-334860] | 17 | 17 | 21 | 9 | 79 | 0 | 0 | 5 | 22 | 5 | – | – | – | – | – | – | – | – | – | – |

— article PMC5540273 (PLoS ONE, 2017)
